Screening results: PubChem BioAssay, National Center for Advancing Translational Sciences (NCATS)
Shown are actives, neighbours in structure and some others; about 10% of the full set was active somewhere.
RORgamma inh: qHTS for inhibitors of ROR gamma transcriptional activity. hit rate 5.4% among 310,000. Nuclear receptor ROR-gamma (Mus musculus), P51450. AID 2551, 2010. Drosophila S2 Gal4-RORgamma UAS-luciferase reporter, 20 h. Potency, µM (titrated, usually from 53.6 µM), without a hit: at the top dose activity change, negative = inhibition, hits mostly inhibitors; note: % is set by controls: 0 for no effect and ±100 for the full control effect; nearly all actives have a fitted effect of over 60% in size
Target sequence (P51450 whole entry, looked up, the tested form may be a part): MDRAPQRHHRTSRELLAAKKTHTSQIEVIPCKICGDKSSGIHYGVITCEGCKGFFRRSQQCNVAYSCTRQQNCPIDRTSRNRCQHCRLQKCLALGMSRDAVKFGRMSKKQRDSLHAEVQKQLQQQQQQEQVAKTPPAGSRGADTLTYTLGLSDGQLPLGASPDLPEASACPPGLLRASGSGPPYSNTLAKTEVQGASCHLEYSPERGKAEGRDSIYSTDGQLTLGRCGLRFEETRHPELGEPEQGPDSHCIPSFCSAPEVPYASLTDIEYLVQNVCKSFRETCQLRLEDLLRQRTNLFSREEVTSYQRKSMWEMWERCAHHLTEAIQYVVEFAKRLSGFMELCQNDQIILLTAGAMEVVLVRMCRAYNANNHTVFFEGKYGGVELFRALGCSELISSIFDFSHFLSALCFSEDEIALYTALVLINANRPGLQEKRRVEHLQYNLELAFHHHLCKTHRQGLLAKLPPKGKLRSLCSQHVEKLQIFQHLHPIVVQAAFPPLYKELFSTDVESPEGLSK
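Luminescence from a UAS-regulated Photinus luciferase reporter in stably transfected Drosophila Schneider cells is measured; decreased signal marks ROR gamma inhibition. Fusion expression is induced by 700 uM copper sulfate for 20 hr.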
Gal4-VP16 FLuc: VP16 counterscreen qHTS for inhibitors of ROR gamma transcriptional activity | hit rate 3.5% among 310,000 | Potency, µM (top dose mostly 53.6 µM), for inactives: at the top dose activity, negative = inhibition, actives largely listed as inhibitors | Drosophila S2 Gal4-VP16 UAS-luciferase, luminescence, 20 h | AID 2546, 2010;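 note: Gal4-VP16 expression switched on by copper sulfate through the metallothionein promoter; % is set by controls: 0 for no effect and ±100 for the full control effect; nearly all actives have a fitted effect of over 50% in size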
SW480 rerep: A quantitative high throughput screen for small molecules that induce DNA re-replication in SW480 colon adenocarcinoma cells; hit rate 1.8% among 340,000; SW480 DNA re-replication, Hoechst DNA content imaging, 48 h; Potency, µM (highest dose often 46.1 µM), for the others: at the highest dose re-replication activation, actives largely listed as activators; note: % of control where 0% means no effect; nearly all actives have a fitted effect of over 55% in size
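DNA re-replication was detected as more nuclei of elevated Hoechst intensity after 48 hr exposure to compound (23 nL pinned per well of 250 cells).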
KB-3-1 cytotox: qHTS assay for MDR1-selective chemotherapeutics: Primary screen using the parental adenocarcinoma cell KB-3-1 | KB-3-1 viability, CellTiter-Glo ATP luminescence, 72 h | hit rate 1.4% among 400,000 | Potency, µM (top dose mostly 46.1 µM), most hits filed as cytotoxic; note: % is set by controls: 0 for no effect and ±100 for the full control effect; nearly all actives have a fitted effect of over 60% in size
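Parental KB-3-1 adenocarcinoma cells in phenol-red-free DMEM with 10% FBS were pin-treated with compounds at several concentrations, incubated 72 h at 37 °C, and viability read by CellTiter-Glo luminescence; concentration-effect curves were fitted after normalization.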
MCF10A rereplic: A quantitative high throughput screen for small molecules that induce DNA re-replication in MCF 10a normal breast cells. MCF 10A DNA re-replication, Hoechst nuclear intensity, 48 h. Potency, µM (series often up to 46.1 µM), for the others: at the top dose activity, positive = re-replication, actives largely listed as activators. hit rate 2.9% among 350,000; note: % of control where 0% means no effect; nearly all actives have a fitted effect of over 50% in size
KB-V1 cytotox: qHTS assay for MDR1-selective chemotherapeutics: Primary screen using the drug-selected MDR subline cells KB-V1 | KB-V1 MDR cells viability, CellTiter-Glo, 72 h | Potency, µM (top dose mostly 46.1 µM), actives largely listed as cytotoxic | hit rate 3.4% among 400,000; note: % is set by controls: 0 for no effect and ±100 for the full control effect; nearly all actives have a fitted effect of over 60% in size
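Luminescent ATP read-out (CellTiter-Glo, 10 min) measures survival of drug-selected KB-V1 MDR cells after 72 h, 37 degrees C compound exposure. Medium: phenol-red-free DMEM, 10% FBS. Values from fitted concentration-response curves.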
* marks the source's active call; other numbers are inactive results; i = inactive; ? = inconclusive; nt = not tested or not shown; ! = repeats disagree; [ ] = dose if it differs, or a comment. Calls come from the whole dose curve; as a rule, active = well fitted curve in the direction sought with a large enough effect; inconclusive = small, poorly fitted or top-dose-only effect, or another doubt; inactive = no such curve, though single readings can be large; an effect the other way counts as inactive or inconclusive. Potency is the fitted concentration of half-maximal effect.

SMILES	RORgamma inh	Gal4-VP16 FLuc	SW480 rerep	KB-3-1 cytotox	MCF10A rereplic	KB-V1 cytotox
O=C(NC1CCCCC1)c1cn(CCN2CCOCC2)c2cc(Cl)ccc2c1=O	-10%	-8%	nt	nt	nt	nt
O=C(NC(O)C(Cl)(Cl)Cl)NC(O)C(Cl)(Cl)Cl (stereo not drawn)	4%	0%	9%	nt	3%	nt
CC(C)(C)c1ccc(O)c(N=Cc2c(O)ccc3ccccc23)c1	13µM*	11µM*	?	?	?	i
CC(=O)O[C@H]1C(=O)[C@@]2(C)C([C@H](OC(=O)c3ccccc3)[C@]3(O)C[C@H](O)C(C)=C1C3(C)C)[C@]1(OC(C)=O)CO[C@@H]1C[C@H]2O (stereo partly drawn)	-40%	-8%	?	?	25%	?
CC(C)[C@]12O[C@H]1[C@@H]1O[C@]13[C@]1(O[C@H]1C[C@H]1C4=C(CC[C@@]13C)C(=O)OC4)[C@@H]2O	0.32µM*	0.4µM*	nt	nt	nt	nt
COc1ccc(NC(=O)C(=O)NNC(=O)C(C)Oc2ccc(Cl)cc2Cl)cc1 (stereo not drawn)	5µM*	?	?	i	?	i
COc1ccc(C(=O)C2CCCN(Cc3cccc(C)n3)C2)c(OC)c1 (stereo not drawn)	?	-22%	-28%	i	-16%	i
COc1ccc(OCC(=O)N2CCN(CCc3ccccn3)CC2)cc1	nt	nt	nt	i	nt	i
CC(Cl)(Cl)Cl	0%	1%	nt	nt	nt	nt
O=C(c1cc(-c2cccc(Cl)c2)on1)N1CCOCC1	22%	?	-4%	i	-2%	i
Cc1ncc(CN2CC=C(c3ccccc3)CC2)c(N)n1	?	-8%	nt	nt	nt	nt
COc1cc2cc(C(=O)N3CC(COS(C)(=O)=O)c4ccc(O)cc43)[nH]c2c(OC)c1OC (stereo not drawn)	nt	nt	-8%	?	-7%	0.0092µM*
CCC1OC(=O)CC(O)C(C)[C@@H](O[C@@H]2OC(C)[C@H](O[C@@H]3C[C@@](C)(O)C(O)C(C)O3)C(N(C)C)C2O)[C@H](CC=O)CC(C)C(=O)/C=C/C(C)=C/[C@@H]1COC1OC(C)C(O)C(OC)[C@@H]1OC (stereo partly drawn)	1%	14%	-6%	nt	2%	nt
Cn1cc(C(=O)OCC(=O)Nc2ccccc2)c2ccccc21	nt	nt	-6%	i	-1%	21µM*
CCC1CN2CCC1CC2C(Oc1cc2ccccc2c2ccccc12)c1ccnc2ccc(O)cc12 (stereo not drawn)	1%[10 µM]	-3%[10 µM]	nt	nt	nt	nt
Cc1ccc(CN2C(=O)CN=C(c3ccccc3)c3ccccc32)cc1	-3%[10 µM]	-4%	-18%	?	-2%	18µM*
N#Cc1ccc(CN2CC[C@@]3(CCCN(C(=O)Oc4ccccc4)C3)C2)cc1	3%	0%	nt	nt	nt	nt
C[C@H](N)Cc1c[nH]c2ccc(OCc3cccs3)cc12	0%	3%	nt	nt	nt	nt
COc1ccc(OC)c(CC(=O)O)c1	14%	1%	-4%	i	-3%	i
ClC(Cl)c1ccccc1	15%	7%	nt	nt	nt	nt
COc1cccc(-n2c(-c3ccoc3)nc3ccccc3c2=O)c1	4%	1%	8%	i	10%	15µM*
Clc1ccc(-c2nc3ccc(Cl)cn3c2CN2CCOCC2)cc1	?	?	-4%	i	9%	i
CCC(=Nc1ccc(OC)cc1OC)c1c(O)n(C2CCCCC2)c(=O)[nH]c1=O	?	6.3µM*	17%	i	?	i
COc1cccc(CNc2ccc(S(N)(=O)=O)cc2)c1OCc1ccccc1F	?	-11%	5%	?	17%	21µM*
FC(F)(F)c1ccc2c(c1)ncn2C1CCN(Cc2nnnn2C2CCCCC2)CC1	-2%	?	-1%	?	18%	7.3µM*
COc1ccc(/C=C2\SC(=O)N(CCn3cnnn3)C2=O)cc1	-38%	-15%	?	i	-14%	i
Clc1ccc(C(c2ccc(Cl)cc2)n2cc[n+](CC(OCc3ccc(Cl)cc3Cl)c3ccc(Cl)cc3Cl)c2)cc1 (stereo not drawn)	?	11µM*	-27%	?	5.2µM*	?
